SIRT5 block: inhibitors of human sirtuin-5 desuccinylase; actives 1.1% (n = 330,000); Q9NXA8; Purified SirT5, succinyl-peptide AMC, trypsin-coupled fluorescence; inhibition, % at 15 µM; in the data active means inhibition above about 15%; inconclusive means no clear call, values can overlap the other calls
Target sequence (Q9NXA8 whole entry, looked up): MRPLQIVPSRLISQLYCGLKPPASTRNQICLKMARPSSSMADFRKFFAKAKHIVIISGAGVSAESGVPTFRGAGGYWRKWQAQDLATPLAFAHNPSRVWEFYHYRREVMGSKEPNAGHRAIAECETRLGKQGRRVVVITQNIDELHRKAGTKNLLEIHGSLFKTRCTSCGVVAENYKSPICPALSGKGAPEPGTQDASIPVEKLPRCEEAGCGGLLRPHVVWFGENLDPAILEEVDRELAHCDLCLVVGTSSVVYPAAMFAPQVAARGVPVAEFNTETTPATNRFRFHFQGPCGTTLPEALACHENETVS
Ecoli rRNA inh: selective bacterial rRNA inhibition in E. coli. E. coli WT GFP vs humanized-ribosome RFP mutants, fluorescence, 24 h; active compounds read low; DMSO median 0, no signal -100. GFP signal change (wild-type ribosome), % (test concentration not listed). actives 1.6% (n = 350,000). AID 720706;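 active means significant combined selectivity score with lowered wild-type GFP, culture density cut under 30%, mutant RFP and density less affected; inactive means any of these conditions unmet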
LGR2 antag: blocks bursicon-induced cAMP signaling via Drosophila LGR2. HEK293 LGR2, CRE-luciferase, bursicon-stimulated, 4 h. inhibition, % at 9.99 µM. actives 0.35% (n = 380,000);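 active means drop in luminescence signal, shown as inhibition above about 50% in the replicate tests, limit read from the data, passing the limit was not always enough; inconclusive means probably only some replicates passing the limit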;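 further: agonist challenge used bursicon conditioned medium at about half maximal strength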
PAX8 reporter: PAX8 transcriptional activity inhibition; AID 652154; actives 1.2% (n = 360,000); RMG-I TPO-luciferase reporter, SteadyGlo, 24 h; inhibition, % at 12.6 µM;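 active means mean replicate inhibition at least 60% with every replicate also reaching 60%; inconclusive means only one of the two criteria is met; inactive means mean below 60% and not all replicates reaching 60%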;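 further: luciferase light reporting Pax8 driven TPO promoter activity; plate controls were median of neutral control wells for no effect and mitoxantrone controls for full effect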
EWS-Fli block: inhibitors of EWS/Fli oncoprotein transcriptional activity; A673 NR0B1-luciferase reporter, viability-normalised; inhibition, % at 12.6 µM; actives 0.67% (n = 350,000);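 active means mean inhibition of at least 50% after viability correction, with every replicate also passing that limit; inconclusive means mean reaches 50% but only one of two replicates passes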;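 further: firefly luciferase signal divided by Alamar Blue viability fluorescence both relative to DMSO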
PGC1a acetyl inh: PGC1a acetylation modulation, inhibitor mode | actives 0.17% (n = 350,000) | AID 651687 | U2OS PGC1a acetylation, AlphaScreen anti-acetyl-lysine; with virally co-expressed GCN5 acetyltransferase | inhibition, % at 15.6 µM;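 active means every replicate shows inhibition of at least 40%; inconclusive means mean inhibition at least 40% but some replicate below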;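 further: 0% = neutral control wells and 100% = positive control wells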
* = called active by the depositor; ? = inconclusive; nt = not tested or not shown. The list is not random: actives were taken first. Their share in the collection is about 3.4%.

SMILES | SIRT5 block | Ecoli rRNA inh | LGR2 antag | PAX8 reporter | EWS-Fli block | PGC1a acetyl inh
O=C(N/N=C/c1c(O)n(Cc2ccco2)c(=O)[nH]c1=O)c1ccccc1O | 15* | 2 | -4 | 13 | -6 | -11
COc1cccc(C(c2nnnn2-c2ccc3c(c2)OCCO3)N2CCC(n3c(=O)[nH]c4ccccc43)CC2)c1OC (stereo not given) | 1 | 0 | 20 | 93* | 25 | 28
Cc1nc2ccccc2c(=O)n1-c1cc([N+](=O)[O-])cc([N+](=O)[O-])c1 | 0 | 8 | 2 | 1 | 9 | nt
COc1ccc(-n2nnnc2C(c2cccs2)N2CCC(n3c(=O)[nH]c4ccccc43)CC2)cc1 (stereo not given) | -4 | -12 | 15 | 71* | 23 | -24
CC1=NN(c2ccccc2)C(=O)/C1=C/c1c(O)[nH]c(=O)[nH]c1=O | 7 | 16 | 0 | 8 | -4 | 49*
Cc1cc(OCC(=O)OC(C)(C)C)c2c3c(c(=O)oc2c1)CCC3 | nt | nt | nt | -9 | nt | -13
O=C(O)[C@H]1[C@H](CO)[C@H]2Cn3c(ccc(-c4cccnc4)c3=O)[C@@H]1N2S(=O)(=O)c1ccccc1F | -6 | 1 | 3 | -25 | -1 | nt
CC(C)(C)n1nnnc1C(C1CC1)N1CCC2(CC1)C(=O)NCN2c1ccccc1 (stereo not given) | -6 | -16* | -10 | -4 | -4 | -25
CN1CCN(C(=O)CN=[N+]=[N-])CC1 | -5 | nt | nt | -9 | -10 | 5
COc1ccc(CCNC2CCCCC2)cc1 | -1 | 21 | -12 | 7 | 7 | nt
CCCCN1CCC(C#N)(Nc2ccccc2)CC1 | 22* | 24 | 4 | 8 | nt | 11
COC(=O)[C@@H]1[C@@H](CO)[C@@H]2Cn3c(ccc(C4=CCCC4)c3=O)[C@H]1N2CC1CCCC1 | 2 | 1 | 11 | nt | 0 | nt
CCn1c(C)c(C(=O)O)c2cc(OC)ccc21 | nt | nt | nt | nt | nt | 0
CC1(CCO)CC(C)(CCc2ccccc2)OO1 (stereo not given) | 2 | nt | nt | 41 | 67* | -43
COC(=O)[C@@H]1[C@@H](CO)[C@@H]2Cn3c(ccc(-c4cccc(F)c4)c3=O)[C@H]1N2Cc1ccccc1 | 2 | -2 | 2 | 7 | 6 | nt
O=C1NC2C(=CC(O)C(O)C2O)c2cc3c(c(O)c21)OCO3 (stereo not given) | -4 | 4 | 106* | nt | 54* | 63*
Cc1cccc(C)c1-n1nnnc1C(c1cc2ccccc2o1)N1CCC(n2c(=O)[nH]c3ccccc32)CC1 (stereo not given) | 0 | 4 | 78* | -23 | 13 | 0
NS(=O)(=O)c1ccc(-c2ccc(C=C3C(=O)NC(=O)NC3=O)o2)cc1 | 10 | 18 | 3 | -4 | -9 | -7
CC(=O)N1[C@@H]2Cn3c(ccc(-c4cccc(C(=O)N(C)C)c4)c3=O)[C@H]1[C@@H](C(=O)O)[C@@H]2CO | nt | 3 | nt | nt | nt | nt
CC=Cc1ccc2n(c1=O)C[C@@H]1[C@@H](CO)[C@H](C(=O)OC)[C@H]2N1CC1CCCC1 (mixture of isomers) | -1 | -1 | -15 | nt | -6 | -1
CN1C(=O)/C(=C\c2ccc(Br)s2)C(=O)NC1=S | 4 | 4 | -1 | 29 | 29 | -8
COCCOC(=O)C1=C(C)OC(N)=C(C(=O)OC)C12C(=O)Nc1ccccc12 (stereo not given) | nt | nt | nt | nt | nt | 4
O=C1NC(=O)N(Cc2ccccc2)C(=O)/C1=C\c1ccco1 | 25* | 24 | -4 | -15 | -2 | nt
O=C(Cc1cccnc1)N1CCCCN2[C@H](CO)[C@H](c3ccc(/C=C/c4ccccc4)cc3)[C@@H]2C1 | 2 | -46 | 6 | 7 | 5 | 1
COC(=O)[C@@H]1[C@@H](CO)[C@@H]2Cn3c(ccc(-c4ccccc4F)c3=O)[C@H]1N2CC1CCCC1 | -4 | -7 | 11 | nt | 8 | nt
SMILES | SIRT5 block | Ecoli rRNA inh | LGR2 antag | PAX8 reporter | EWS-Fli block | PGC1a acetyl inh
O=C(Cc1cccnc1)N1CCCCN2[C@H](C1)[C@H](c1ccc(/C=C/c3ccccc3)cc1)[C@@H]2CO | 0 | -52 | 21 | 81* | 6 | 0
CCCCC(=O)N/N=C/c1c(O)n(Cc2ccco2)c(=O)[nH]c1=O | nt | nt | 3 | 14 | nt | -5
O=c1[nH]c(O)c(N=Nc2ccc3c(c2)OCCO3)c(=O)[nH]1 | -1 | 26 | 67* | 8 | 29 | 8
CC(C)(C)n1cc(C(=O)c2ccccc2OCCCF)cn1 | -2 | 2 | -9 | 27 | 0 | -5
COC(=O)[C@@H]1[C@@H](C(=O)OC)C2(c3ccccc3-c3ccccc32)N(c2ccc(Cl)cc2)N1C#N | 17* | 2 | 36 | nt | nt | 77*
COP(=O)(C#Cc1ccccc1)C(O)c1ccc(Br)cc1 (stereo not given) | -3 | -30* | -7 | 12 | 15 | nt
CCCNC(=O)N1[C@@H]2c3ccc(-c4ccccc4OC)c(=O)n3C[C@H]1[C@H](CO)[C@H]2C(=O)O | -30 | 2 | 2 | -3 | 8 | nt
COc1ccc2c(c1)/C(=C/c1cnc[nH]1)C(=O)N2 | 4 | nt | 95* | 79* | -28 | nt
CC(=O)OCC12CC(OC(=O)CC(C)C)C(C)=CC1OC1C(O)C(OC(C)=O)C2(C)C12CO2 (stereo not given) | nt | 14 | 101* | 102* | 44 | 74*
COc1ccc(-n2nnnc2C(c2ccccc2)N2CCC(n3c(=O)[nH]c4ccccc43)CC2)cc1 (stereo not given) | nt | -4 | 18 | 78* | -3 | 0
CC(=O)O[C@@]12CO[C@@H]1C[C@@H](O)[C@@]1(C)C(=O)[C@H](O)C3=C(C)[C@@H](OC(=O)[C@H](O)[C@@H](NC(=O)c4ccccc4)c4ccccc4)C[C@@](O)([C@@H](OC(=O)c4ccccc4)C12)C3(C)C (stereo not given in full) | nt | nt | nt | nt | 55* | -21
COC(=O)C1=C(c2cc3ccccc3s2)C[C@@H]2CC[C@H]1N2C(=O)NCC1CC1 | 2 | -15 | -3 | 13 | 0 | nt
O=c1c2ccccc2nc(/C=C/c2ccc([N+](=O)[O-])o2)n1-c1ccc(O)cc1 | 2 | 13 | 54* | 69* | 84* | -144
COc1ccc(CN2C(=O)NC(=O)/C(=C/c3ccoc3)C2=O)cc1 | 21* | 29 | -11 | -1 | 13 | 12

Screens: PubChem, Broad Institute
